Measured values: PubChem BioAssay AID1345085 (National Center for Advancing Translational Sciences (NCATS), 2018)
Results filed as inconclusive are left out. Activity calls are given as the source filed them. Calls follow the shape of the dose curve; as a rule, active = well fitted cell-killing curve with a large enough effect; inconclusive = small, poorly fitted or top-dose-only effect, or effect the other way; inactive = no such curve, though single readings can be large or run the other way.

System: Hek293T
Experiment: Confirmatory qHTS for gynecologic anti-cancer compounds from libraries of approved drugs and bioactive compounds; also: nearly all actives have a fitted effect of over 55% in size
Settings: gynecologic cancer cell panel viability, ATPlite luminescence, 48 h; series mostly up to 57.6 µM
In short: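 IC50 values derive from an ATPlite ATP-content luminescence assay following 48 h treatment at 37 C. Each compound ran as an 11-concentration, threefold series (57.5 uM to 0.977 nM); HEK 293T served as control line for selectivity index.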
Potency is read from the fitted curve at half-maximal effect.

| SMILES | Potency |
| --- | --- |
| CCNC(=O)C[C@@H]1N=C(c2ccc(Cl)cc2)c2cc(OC)ccc2-n2c(C)nnc21 | inactive |
| C[C@H]1CCC/C=C/C2C[C@H](O)C[C@H]2[C@H](O)/C=C/C(=O)O1 (stereo partly drawn) | 1090 nM (active) |
| C=C(C)[C@H]1Cc2c(ccc3c2O[C@@H]2COc4cc(OC)c(OC)cc4[C@@H]2C3=O)O1 | 432 nM (active) |
